From PubChem
Only some compounds are listed: those with a hit (about 2.4% of all), similar ones and a draw of the others.
FEN1 inhibitor: blocks human flap endonuclease 1 | P39748 | Recombinant FEN1 flap cleavage, fluorescence, 15 min | Potency, µM (doses to about 114 µM), inactives show top-dose activity change, negative = inhibition, hits mostly inhibitors | 390,000 tested, 0.35% active | AID 588795; further: on the % scale 0 is the no-effect control and ±100 the full control effect; nearly all actives have a fitted effect of over 65% in size
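Nuclease activity of 10 nM FEN1 was measured after 15 min of room-temperature exposure to titrated compounds, by adding 50 nM flap substrate and reading plates at 0 and 15 min.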
PGK inhibitor: blocks T. brucei phosphoglycerate kinase. 380,000 tested, 0.043% active. Potency, µM (titrated, usually from 57.5 µM), without a hit: at the highest dose activity change, negative = inhibition, actives largely listed as inhibitors. PGK/GAPDH coupled, Kinase-Glo luminescence, 60 min; further: on the % scale 0 is the no-effect control and ±100 the full control effect; nearly all actives have a fitted effect of over 60% in size
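Luminescent ATP detection (Kinase-Glo Plus) follows a 60-minute room-temperature incubation, with wells lacking PGK as controls. Buffer: 100 mM TEA (pH 7.6), 5 mM MgCl2, 0.01% Tween-20. Coupling enzyme GAPDH (100 nM final) supplies unstable 1,3-BPG in-well.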
POLI inh: blocks human DNA polymerase iota activity; Potency, µM (titrated, usually from 115 µM), without a hit: top-dose activity, negative = inhibition, actives largely listed as inhibitors; Q9UNA4; Pol iota fluorescent replication assay, 10 min; 390,000 tested, 1% active; AID 588590
Target sequence (Q9UNA4 whole entry, looked up): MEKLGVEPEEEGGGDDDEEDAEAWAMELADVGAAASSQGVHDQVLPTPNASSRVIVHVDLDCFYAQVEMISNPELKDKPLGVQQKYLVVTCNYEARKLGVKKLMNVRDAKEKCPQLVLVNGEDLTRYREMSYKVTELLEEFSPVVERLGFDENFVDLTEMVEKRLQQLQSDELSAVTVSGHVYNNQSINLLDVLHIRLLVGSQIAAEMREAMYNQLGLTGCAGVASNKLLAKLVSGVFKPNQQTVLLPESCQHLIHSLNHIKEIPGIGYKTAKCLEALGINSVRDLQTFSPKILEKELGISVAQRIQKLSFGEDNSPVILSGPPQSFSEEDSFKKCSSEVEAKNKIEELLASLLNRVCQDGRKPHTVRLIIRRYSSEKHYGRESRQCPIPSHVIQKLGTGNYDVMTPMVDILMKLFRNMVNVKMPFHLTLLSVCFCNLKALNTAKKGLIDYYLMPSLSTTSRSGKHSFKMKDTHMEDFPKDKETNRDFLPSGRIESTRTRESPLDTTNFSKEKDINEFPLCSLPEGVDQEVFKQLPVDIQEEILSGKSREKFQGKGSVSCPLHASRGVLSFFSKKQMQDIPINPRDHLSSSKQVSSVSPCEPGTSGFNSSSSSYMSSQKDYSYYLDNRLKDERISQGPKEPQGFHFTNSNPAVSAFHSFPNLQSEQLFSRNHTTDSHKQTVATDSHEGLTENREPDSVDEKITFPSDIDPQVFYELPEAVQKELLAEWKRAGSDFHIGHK
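Fluorescent replication assay read twice, at 0 min and 10 min after adding 50 nM (final) substrate. Enzyme (10 nM) and compounds were first incubated 15 min at room temperature; enzyme-free buffer wells were negative controls.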
Pol eta inh: inhibitors of human DNA polymerase eta. recombinant Pol eta, fluorescent DNA replication assay. 390,000 tested, 1.2% active. Potency, µM (titrated, usually from 114 µM), for the others: at the highest dose activity change, negative = inhibition, hits mostly inhibitors. Q9Y253; further: on the % scale 0 is the no-effect control and ±100 the full control effect
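Pol eta at 10 nM preincubated with compounds 15 min at room temperature; reaction started with fluorescent substrate (50 nM final) and read kinetically at 0 and 10 min.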
Pol kappa inh: blocks human DNA polymerase kappa activity; Q9UBT6; purified Pol kappa, fluorescent DNA synthesis assay, 10 min; Potency, µM (titrated, usually from 107 µM), for inactives: at the highest dose activity, negative = inhibition, usual class: inhibitors; 400,000 tested, 0.53% active; further: on the % scale 0 is the no-effect control and ±100 the full control effect
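10 nM Pol kappa preincubated 15 min at room temperature with compounds, then reaction started with substrate at 50 nM final. Fluorescence read kinetically at 0 and 10 min; buffer-only wells served as negative control.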
Pol beta inh: inhibitors of human DNA polymerase beta; P06746; Pol beta primer extension/strand displacement, fluorescence kinetic; Potency, µM (top dose mostly 114 µM), without a hit: at the highest dose activity change, negative = inhibition, most hits filed as inhibitors; 340,000 tested, 1.3% active; AID 485314; further: on the % scale 0 is the no-effect control and ±100 the full control effect
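Pol beta (10 nM) was preincubated with compound for 15 min at room temperature. The reaction was then started with 50 nM substrate and read immediately and after a further 10 min at room temperature.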
Numbers without * were called inactive; i = inactive; ? = inconclusive; . = no result given; [ ] = remark or other dose. The call rests on the fitted dose curve; in most records, active means well fitted curve in the direction sought with a large enough effect; inconclusive means small, poorly fitted or top-dose-only effect, or another doubt; inactive means no such curve, though single readings can be large; an effect the other way counts as inactive or inconclusive. Potency means the concentration at half of the fitted maximal effect.

SMILES	FEN1 inhibitor	PGK inhibitor	POLI inh	Pol eta inh	Pol kappa inh	Pol beta inh
CN(C)S(=O)(=O)N(CC(=O)N(Cc1ccccc1)Cc1ccccc1)c1ccccc1	-3.6%	-4.3%	?	?	?	22.4µM*
Cc1c(Cl)cccc1NC(=O)c1cnc2sc(N3CCOCC3)nn2c1=O	-1.1%	4.6%	10.1%	-19.2%	-7.1%	22.7%
CCN(CC)CCNc1ncnc2c1[nH]c1ccc(OC)cc12	.	.	.	.	.	-12.0%
COc1ccc(NC(=O)CSc2ccc(-c3sc(C)nc3C)nn2)cc1OC	0.9%	8.1%	?	-7.3%	-18.2%	25.1µM*
Cc1oc(C)c2c(=O)cc(-c3ccc4c(c3)OCO4)cc(OC(=O)c3ccccc3Cl)c12	?	-6.8%	79.4µM*	?	?	17.8µM*
Cc1ccc(C(=O)c2nocc2C(=O)c2cccs2)cc1	-2.2%	11.4%	2.8%	-5.4%	-11.8%	27.1%
COCOc1cc(O)c2c(=O)c(OCOC)c(-c3ccc(OCOC)c(OCOC)c3)oc2c1	-12.6%	5.4%	?	?	79.4µM*	.
COC(=O)C1CCN(CC(=O)Nc2sc3c(c2C#N)CCC3)CC1	-2.5%	-5.9%	-34.5%	?	-1.1%	39.8µM*
CC1CC(C)CN(C(=O)COC(=O)c2ccc([N+](=O)[O-])o2)C1 (configuration not stated)	-18.5%	-8.1%	?	89.1µM*	-22.6%	.
CC(=O)Nc1ccc(C(=O)CSc2nnc(-c3ccccc3)n2-c2ccccc2)cc1	15.1%	0.5%	?	-9.0%	4.8%	10µM*
O=[N+]([O-])c1cc(-c2csc(NCCc3nc4cc(C(F)(F)F)ccc4n3CCCO)n2)ccc1Cl	-2.5%	i	12.6µM*	?	-0.8%	.
Cc1ccc(NC(=O)CCCn2c3ccccc3c(=O)c3cc(C)ccc32)c(Br)c1	-23.4%	4.4%	8.5%	-24.2%	-7.2%	?
CCc1ccc(Sc2cc(C(=O)O)c3ccccc3n2)cc1	15.5%	8.7%	2.6%	-8.3%	-3.5%[60.1 µM]	-14.8%
COc1ccccc1COc1ccc2c(C)c(CCC(=O)O)c(=O)oc2c1C	-11.0%	-8.6%	175.7%	-23.2%	7.1%	13.4%
Cc1ccc(NC(=O)COC(=O)/C=C/c2ccc(Br)o2)cc1S(=O)(=O)N(C)C	-26.3%	-5.2%	44.7µM*	5.5%	?	-25.3%
Cc1ccc(S(=O)(=O)N2CCN(c3nc(-n4ccnc4)nc4ccccc34)CC2)cc1	-13.2%	.	?	.	-6.0%	.
Cc1ccc(NC(=O)c2cc(S(=O)(=O)N3CCc4ccccc43)cn2C)c(Cl)c1	1.9%	3.1%	-15.8%	-17.2%	-2.9%	7.3%
O=C(Nc1cccc([N+](=O)[O-])c1)c1ccc2ccccc2c1O	14.2%	1.9%	2.1%	-3.0%	-11.8%	39.8µM*
O=[N+]([O-])c1ccc(/C=N/Nc2ccnc3cc(Cl)ccc23)o1	?	?	?	?	-21.9%	?
COC(=O)CCC(=O)OC1(C)C(=O)C=C2C=C(C3CC3)N(C3CC3)C=C2C1=O (configuration not stated)	-12.8%	2.8%	14.1µM*	-14.1%	-16.4%	-10.5%
COc1ccc(CN2C(=O)N(c3ccc(OC)cc3)C(=O)C2CC(=O)Nc2ccccc2)cc1 (configuration not stated)	-8.6%	i	-1.7%	-1.0%	1.4%	32.7%
CS(=O)(=O)N1CCN(/[N+]([O-])=N/Oc2ccc([N+](=O)[O-])cc2[N+](=O)[O-])CC1	4.2%	.	?	.	10.6%	.
CCCC[C@]12Cc3cc(C#N)ccc3C(O1)c1c(c3ccccc3oc1=O)O2	.	.	.	.	.	32.7%[22.9 µM]
O=C(CSCC(=O)NCc1ccco1)NCc1ccco1	-3.9%	-2.5%	11.5%	-1.8%	-3.0%[60.1 µM]	0.0%
Cc1ccc(C)c(-n2c(N)c(C#N)c3nc4ccccc4nc32)c1	-3.5%	13.3%	25.1µM*	-3.4%	-28.3%	2.6%
SMILES	FEN1 inhibitor	PGK inhibitor	POLI inh	Pol eta inh	Pol kappa inh	Pol beta inh
COCCCNC(=O)C1CC(=O)N(CCc2ccc(OC)c(OC)c2)C1 (configuration not stated)	-11.5%	-16.0%	-4.3%	31.6µM*	-18.4%	-0.1%
O=C1Cc2cc(S(=O)(=O)N3CCNCC3)ccc2N1	-0.1%	-7.8%	31.6µM*	?	-0.9%	.
CSCCC(NS(=O)(=O)c1ccc(Cl)cc1)C(=O)O (configuration not stated)	-5.7%	i	26.6%	-12.6%	-1.1%	-8.6%
COCOc1ccc(-c2cc(=O)c3c(OCOC)cc(OCOC)cc3o2)cc1	14.0%	10.0%	28.0%	-23.9%	6.0%	.
CCCN1CNc2c(c(=O)[nH]c(=S)n2CCc2ccc(OCC)c(OCC)c2)C1	4.5%	.	0.3%	.	-11.0%	.
O=C(NCCO)c1cc([N+](=O)[O-])cc2c1C=Cc1ccccc1O2	-0.4%	9.7%	127.3%	-5.9%	-2.4%	0.3%
O=C(O)c1cc(-c2ccco2)nc2ccccc12	39.8µM*	?	12.6µM*	7.08µM*	28.2µM*	17.8µM*
Clc1ccc(-c2nnc(-c3ccco3)nc2N2CCCCC2)cc1	-1.5%	-8.0%	-7.6%	?	-18.0%	39.8µM*
Cc1cc(=O)oc2cc(OCC(=O)c3ccc4c(c3)NC(=O)CO4)ccc12	-29.7%	i	3.16µM*	?	-14.8%	?
O=C(NNc1cc(Br)c(O)c(Br)c1)c1ccccc1	?	-3.2%	22.4µM*	4.8%	?	-4.7%
O=C(Nc1cccnc1)c1cc(Br)c(Br)s1	1.7%	i	37.2%	-14.1%	1.2%	.
COc1ccc(C(=O)NCC(c2ccc3c(c2)OCO3)N2CCN(C)CC2)cc1OC (configuration not stated)	-2.4%	-8.4%	20.8%	-20.8%	-1.6%[60.1 µM]	0.0%
Nn1c(SCC(=O)NC2CCCCC2)nnc1C1CC1	-1.3%	-7.4%	0.8%	1.1%	-18.3%	0.316µM*
CS(=O)(=O)N1CCCc2cc(C(=O)Nc3cccc(C(F)(F)F)c3)ccc21	-18.1%	-3.1%	2.7%	-15.3%	-5.5%	12.1%
C=C1C=C(C(F)F)n2ncc(C(=O)NCc3ccc(Cl)cc3)c2N1	-15.0%	.	13.6%	.	-1.9%	.
CCN1/C(=C/C=C/C=C/c2sc3ccccc3[n+]2CC)Sc2ccccc21	31.6µM*	.	17.8µM*	.	31.6µM*	15.8µM*
CN(CC(=O)O)c1ccc(/C=C/c2ccnc3ccccc23)cc1	-1.5%	.	32.3%	.	5.6%	.
O=C(O)/C(=C\c1ccc(Br)cc1)c1ccc(S(=O)(=O)N2CCCCC2)s1	-8.5%	-11.2%	?	?	-9.8%	28.2µM*
Clc1ccccc1-c1ccc2ncnc(NCCN3CCOCC3)c2c1	.	.	.	.	-6.3%[60.1 µM]	.
O=c1c2c(nc3cc(-c4cccc(F)c4)[nH]n13)CCC2	-5.7%	-4.4%	44.4%	-7.0%	-13.0%	-17.9%
CCOc1ccc(NC(=O)COC(=O)c2ccccc2OCc2ccccc2Br)cc1	6.5%	.	-17.7%	.	-6.3%	.
